# Experimental data taken from ChEMBL document CHEMBL2218924, “A broad activity screen in support of a chemogenomic map for kinase signalling research and drug discovery” (Biochem J, 2013).
# How the values were obtained:
# [1] = molecular target: T1, Muscle, skeletal receptor tyrosine-protein kinase (Homo sapiens) (UniProt O15146); details: at 1 µM
# T1 sequence (whole entry): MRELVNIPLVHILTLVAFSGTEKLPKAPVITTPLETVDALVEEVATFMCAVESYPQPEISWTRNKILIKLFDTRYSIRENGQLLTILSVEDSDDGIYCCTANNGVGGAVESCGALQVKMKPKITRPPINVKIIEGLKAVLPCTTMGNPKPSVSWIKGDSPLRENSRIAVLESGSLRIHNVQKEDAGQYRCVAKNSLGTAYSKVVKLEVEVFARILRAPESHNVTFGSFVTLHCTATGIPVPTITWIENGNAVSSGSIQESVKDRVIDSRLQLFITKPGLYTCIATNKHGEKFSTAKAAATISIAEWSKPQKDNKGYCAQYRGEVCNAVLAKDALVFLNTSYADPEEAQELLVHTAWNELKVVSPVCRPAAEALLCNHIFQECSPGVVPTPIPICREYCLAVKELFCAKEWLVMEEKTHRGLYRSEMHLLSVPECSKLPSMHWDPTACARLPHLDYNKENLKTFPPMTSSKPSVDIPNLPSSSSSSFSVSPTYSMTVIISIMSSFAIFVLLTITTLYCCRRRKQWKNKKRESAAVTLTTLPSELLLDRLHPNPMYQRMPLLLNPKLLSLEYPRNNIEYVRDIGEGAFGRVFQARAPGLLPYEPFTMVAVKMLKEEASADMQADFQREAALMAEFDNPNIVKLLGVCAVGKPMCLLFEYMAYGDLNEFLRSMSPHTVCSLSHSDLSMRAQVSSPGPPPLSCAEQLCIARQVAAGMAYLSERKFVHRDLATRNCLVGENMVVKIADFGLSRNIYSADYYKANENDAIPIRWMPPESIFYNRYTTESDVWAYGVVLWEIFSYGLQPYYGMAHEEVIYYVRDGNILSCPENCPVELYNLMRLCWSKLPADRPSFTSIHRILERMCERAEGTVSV
# [2] = molecular target: T1, Muscle, skeletal receptor tyrosine-protein kinase (Homo sapiens); details: at 10 µM
# [3] = molecular target: T2, Serine/threonine-protein kinase Nek11 (Homo sapiens) (UniProt Q8NG66); details: at 1 µM
# T2 sequence (whole entry): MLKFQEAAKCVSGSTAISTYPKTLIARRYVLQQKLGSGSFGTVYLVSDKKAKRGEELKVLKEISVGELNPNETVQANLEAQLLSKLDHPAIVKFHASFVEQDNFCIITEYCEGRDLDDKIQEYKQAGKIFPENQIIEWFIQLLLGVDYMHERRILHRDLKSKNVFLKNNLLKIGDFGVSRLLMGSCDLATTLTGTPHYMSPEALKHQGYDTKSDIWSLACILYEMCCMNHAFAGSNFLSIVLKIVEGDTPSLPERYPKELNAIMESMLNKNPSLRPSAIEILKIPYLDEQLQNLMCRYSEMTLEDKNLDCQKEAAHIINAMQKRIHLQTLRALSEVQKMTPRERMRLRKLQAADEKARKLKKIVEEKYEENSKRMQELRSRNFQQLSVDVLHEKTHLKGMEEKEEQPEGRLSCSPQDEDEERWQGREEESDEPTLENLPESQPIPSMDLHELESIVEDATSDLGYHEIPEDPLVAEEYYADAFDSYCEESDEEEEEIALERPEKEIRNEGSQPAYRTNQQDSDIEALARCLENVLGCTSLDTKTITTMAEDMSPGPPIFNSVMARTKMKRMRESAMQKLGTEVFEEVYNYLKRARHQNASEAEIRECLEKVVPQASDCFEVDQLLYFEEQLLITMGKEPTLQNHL
# [4] = molecular target: T2, Serine/threonine-protein kinase Nek11 (Homo sapiens); details: at 10 µM
# [5] = molecular target: T3, Serine/threonine-protein kinase Nek2 (Homo sapiens) (UniProt P51955); details: at 1 µM
# T3 sequence (whole entry): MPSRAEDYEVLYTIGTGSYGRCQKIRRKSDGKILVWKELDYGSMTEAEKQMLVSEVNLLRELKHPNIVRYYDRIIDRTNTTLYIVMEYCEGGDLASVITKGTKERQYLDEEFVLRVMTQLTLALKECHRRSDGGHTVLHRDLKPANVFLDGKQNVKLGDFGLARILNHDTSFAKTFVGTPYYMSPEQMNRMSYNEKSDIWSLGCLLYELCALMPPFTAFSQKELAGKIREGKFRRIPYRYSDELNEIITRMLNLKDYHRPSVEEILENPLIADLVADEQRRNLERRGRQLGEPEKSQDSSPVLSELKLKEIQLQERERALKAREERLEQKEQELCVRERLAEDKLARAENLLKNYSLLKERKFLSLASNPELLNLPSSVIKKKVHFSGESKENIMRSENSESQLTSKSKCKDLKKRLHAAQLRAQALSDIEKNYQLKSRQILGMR
# [6] = molecular target: T3, Serine/threonine-protein kinase Nek2 (Homo sapiens); details: at 10 µM
# [7] = molecular target: T4, Serine/threonine-protein kinase Nek3 (Homo sapiens) (UniProt P51956); details: at 1 µM
# T4 sequence (whole entry): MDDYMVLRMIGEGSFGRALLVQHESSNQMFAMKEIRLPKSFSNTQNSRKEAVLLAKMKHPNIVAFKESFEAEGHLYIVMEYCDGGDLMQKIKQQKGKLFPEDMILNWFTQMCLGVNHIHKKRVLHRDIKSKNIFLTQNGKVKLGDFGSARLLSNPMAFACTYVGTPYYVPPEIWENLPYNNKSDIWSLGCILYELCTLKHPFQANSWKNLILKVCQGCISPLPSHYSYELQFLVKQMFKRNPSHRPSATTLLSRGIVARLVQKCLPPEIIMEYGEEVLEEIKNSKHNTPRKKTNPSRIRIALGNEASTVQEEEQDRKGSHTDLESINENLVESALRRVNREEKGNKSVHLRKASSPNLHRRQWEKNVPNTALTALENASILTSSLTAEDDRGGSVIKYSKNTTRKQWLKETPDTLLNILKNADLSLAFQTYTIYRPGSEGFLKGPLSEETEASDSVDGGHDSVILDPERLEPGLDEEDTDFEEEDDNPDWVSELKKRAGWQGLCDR
# [8] = molecular target: T4, Serine/threonine-protein kinase Nek3 (Homo sapiens); details: at 10 µM
# [9] = molecular target: Serine/threonine-protein kinase tousled-like 2 (Homo sapiens) (UniProt Q86UE8); details: at 1 µM
# [10] = molecular target: Serine/threonine-protein kinase tousled-like 2 (Homo sapiens) (UniProt Q86UE8); details: at 10 µM
# [11] = molecular target: T5, Testis-specific serine/threonine-protein kinase 1 (Homo sapiens) (UniProt Q9BXA7); details: at 1 µM
# T5 sequence (whole entry): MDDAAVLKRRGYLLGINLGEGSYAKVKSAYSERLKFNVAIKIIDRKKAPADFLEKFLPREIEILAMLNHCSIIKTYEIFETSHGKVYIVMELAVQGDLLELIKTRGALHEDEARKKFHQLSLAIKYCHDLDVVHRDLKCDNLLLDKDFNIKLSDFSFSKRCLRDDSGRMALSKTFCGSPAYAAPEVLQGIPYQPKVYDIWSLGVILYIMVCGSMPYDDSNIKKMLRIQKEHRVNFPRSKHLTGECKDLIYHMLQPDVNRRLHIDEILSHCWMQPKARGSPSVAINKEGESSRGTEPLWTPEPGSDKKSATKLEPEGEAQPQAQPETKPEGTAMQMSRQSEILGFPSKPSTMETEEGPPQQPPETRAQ
# [12] = molecular target: T5, Testis-specific serine/threonine-protein kinase 1 (Homo sapiens); details: at 10 µM
# [13] = molecular target: T6, Testis-specific serine/threonine-protein kinase 2 (Homo sapiens) (UniProt Q96PF2); details: at 10 µM
# T6 sequence (whole entry): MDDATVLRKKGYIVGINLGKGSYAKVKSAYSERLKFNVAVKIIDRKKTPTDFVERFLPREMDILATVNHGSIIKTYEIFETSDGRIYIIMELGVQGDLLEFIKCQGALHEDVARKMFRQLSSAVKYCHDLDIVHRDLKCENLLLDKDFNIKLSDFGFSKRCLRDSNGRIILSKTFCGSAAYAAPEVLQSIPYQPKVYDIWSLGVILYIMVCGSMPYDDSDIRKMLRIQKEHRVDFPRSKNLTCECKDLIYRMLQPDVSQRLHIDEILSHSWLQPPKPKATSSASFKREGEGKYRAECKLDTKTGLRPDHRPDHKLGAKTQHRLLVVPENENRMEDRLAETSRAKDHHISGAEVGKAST
# [14] = molecular target: T7, Tyrosine-protein kinase Tec (Homo sapiens) (UniProt P42680); details: at 1 µM
# T7 sequence (whole entry): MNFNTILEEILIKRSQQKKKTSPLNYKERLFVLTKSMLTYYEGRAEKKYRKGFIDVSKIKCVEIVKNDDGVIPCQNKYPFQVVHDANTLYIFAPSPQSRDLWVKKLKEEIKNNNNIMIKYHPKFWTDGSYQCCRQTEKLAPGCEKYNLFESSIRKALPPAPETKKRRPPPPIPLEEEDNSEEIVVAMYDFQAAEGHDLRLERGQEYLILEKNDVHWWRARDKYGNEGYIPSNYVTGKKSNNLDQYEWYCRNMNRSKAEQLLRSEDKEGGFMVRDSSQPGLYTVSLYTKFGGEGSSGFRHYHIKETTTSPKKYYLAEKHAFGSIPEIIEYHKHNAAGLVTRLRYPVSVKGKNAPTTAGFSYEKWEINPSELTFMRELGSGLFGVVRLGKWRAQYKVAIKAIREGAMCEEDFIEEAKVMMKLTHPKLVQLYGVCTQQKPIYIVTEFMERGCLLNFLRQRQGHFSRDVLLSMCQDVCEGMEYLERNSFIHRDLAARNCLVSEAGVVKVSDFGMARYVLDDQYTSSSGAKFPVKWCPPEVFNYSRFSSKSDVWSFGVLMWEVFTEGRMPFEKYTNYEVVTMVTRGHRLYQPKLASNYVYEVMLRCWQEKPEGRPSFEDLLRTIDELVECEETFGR
# [15] = molecular target: T7, Tyrosine-protein kinase Tec (Homo sapiens); details: at 10 µM
# [16] = molecular target: Angiopoietin-1 receptor (Homo sapiens) (UniProt Q02763); details: at 1 µM
# [17] = molecular target: Angiopoietin-1 receptor (Homo sapiens) (UniProt Q02763); details: at 10 µM
# [18] = molecular target: High affinity nerve growth factor receptor (Homo sapiens) (UniProt P04629); details: at 1 µM
# [19] = molecular target: High affinity nerve growth factor receptor (Homo sapiens) (UniProt P04629); details: at 10 µM
# [20] = molecular target: BDNF/NT-3 growth factors receptor (Homo sapiens) (UniProt Q16620); details: at 1 µM
# Chain of BDNF/NT-3 growth factors receptor (Homo sapiens) (Q16620 32-822 limits assumed): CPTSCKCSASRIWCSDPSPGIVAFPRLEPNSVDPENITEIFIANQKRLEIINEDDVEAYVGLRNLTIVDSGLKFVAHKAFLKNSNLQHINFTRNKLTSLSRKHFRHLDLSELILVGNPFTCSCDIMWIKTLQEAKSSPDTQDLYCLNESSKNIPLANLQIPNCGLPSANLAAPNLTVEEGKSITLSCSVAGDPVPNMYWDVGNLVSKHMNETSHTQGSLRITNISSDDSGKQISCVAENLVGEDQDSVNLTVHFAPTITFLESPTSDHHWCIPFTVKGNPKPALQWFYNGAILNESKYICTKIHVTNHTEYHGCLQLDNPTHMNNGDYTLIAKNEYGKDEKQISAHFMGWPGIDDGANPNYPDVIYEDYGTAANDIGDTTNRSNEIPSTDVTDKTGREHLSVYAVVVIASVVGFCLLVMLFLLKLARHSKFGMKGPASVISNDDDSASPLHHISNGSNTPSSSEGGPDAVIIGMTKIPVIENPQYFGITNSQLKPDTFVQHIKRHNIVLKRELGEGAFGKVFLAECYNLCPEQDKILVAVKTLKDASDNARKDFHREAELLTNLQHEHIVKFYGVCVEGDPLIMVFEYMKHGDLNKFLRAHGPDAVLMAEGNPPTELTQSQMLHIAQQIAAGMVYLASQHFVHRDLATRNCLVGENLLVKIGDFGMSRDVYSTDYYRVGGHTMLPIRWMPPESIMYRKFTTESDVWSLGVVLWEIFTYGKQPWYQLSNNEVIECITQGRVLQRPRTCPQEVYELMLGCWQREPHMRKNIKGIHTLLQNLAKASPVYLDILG
# Chain of High affinity nerve growth factor receptor (Homo sapiens) (P04629 33-796 limits assumed): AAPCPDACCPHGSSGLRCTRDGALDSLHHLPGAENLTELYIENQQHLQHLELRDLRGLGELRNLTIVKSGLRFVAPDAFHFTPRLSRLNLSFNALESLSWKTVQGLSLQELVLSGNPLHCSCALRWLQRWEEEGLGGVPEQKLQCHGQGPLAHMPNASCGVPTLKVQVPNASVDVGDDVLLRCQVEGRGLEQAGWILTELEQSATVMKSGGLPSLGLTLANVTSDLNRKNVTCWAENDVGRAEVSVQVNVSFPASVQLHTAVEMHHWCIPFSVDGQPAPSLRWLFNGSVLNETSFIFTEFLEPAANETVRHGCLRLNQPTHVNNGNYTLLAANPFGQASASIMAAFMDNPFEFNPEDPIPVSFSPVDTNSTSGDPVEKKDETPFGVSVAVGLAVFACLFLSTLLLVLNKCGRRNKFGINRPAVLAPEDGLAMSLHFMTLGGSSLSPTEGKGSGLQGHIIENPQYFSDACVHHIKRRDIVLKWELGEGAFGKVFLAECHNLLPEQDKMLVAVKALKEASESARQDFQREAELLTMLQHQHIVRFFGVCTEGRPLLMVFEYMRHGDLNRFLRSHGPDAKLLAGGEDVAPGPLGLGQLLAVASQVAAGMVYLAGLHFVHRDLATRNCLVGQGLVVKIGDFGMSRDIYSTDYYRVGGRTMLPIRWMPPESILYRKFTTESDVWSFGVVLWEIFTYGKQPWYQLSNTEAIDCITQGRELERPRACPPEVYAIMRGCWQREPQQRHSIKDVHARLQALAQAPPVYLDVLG
# Chain of Angiopoietin-1 receptor (Homo sapiens) (Q02763 whole entry): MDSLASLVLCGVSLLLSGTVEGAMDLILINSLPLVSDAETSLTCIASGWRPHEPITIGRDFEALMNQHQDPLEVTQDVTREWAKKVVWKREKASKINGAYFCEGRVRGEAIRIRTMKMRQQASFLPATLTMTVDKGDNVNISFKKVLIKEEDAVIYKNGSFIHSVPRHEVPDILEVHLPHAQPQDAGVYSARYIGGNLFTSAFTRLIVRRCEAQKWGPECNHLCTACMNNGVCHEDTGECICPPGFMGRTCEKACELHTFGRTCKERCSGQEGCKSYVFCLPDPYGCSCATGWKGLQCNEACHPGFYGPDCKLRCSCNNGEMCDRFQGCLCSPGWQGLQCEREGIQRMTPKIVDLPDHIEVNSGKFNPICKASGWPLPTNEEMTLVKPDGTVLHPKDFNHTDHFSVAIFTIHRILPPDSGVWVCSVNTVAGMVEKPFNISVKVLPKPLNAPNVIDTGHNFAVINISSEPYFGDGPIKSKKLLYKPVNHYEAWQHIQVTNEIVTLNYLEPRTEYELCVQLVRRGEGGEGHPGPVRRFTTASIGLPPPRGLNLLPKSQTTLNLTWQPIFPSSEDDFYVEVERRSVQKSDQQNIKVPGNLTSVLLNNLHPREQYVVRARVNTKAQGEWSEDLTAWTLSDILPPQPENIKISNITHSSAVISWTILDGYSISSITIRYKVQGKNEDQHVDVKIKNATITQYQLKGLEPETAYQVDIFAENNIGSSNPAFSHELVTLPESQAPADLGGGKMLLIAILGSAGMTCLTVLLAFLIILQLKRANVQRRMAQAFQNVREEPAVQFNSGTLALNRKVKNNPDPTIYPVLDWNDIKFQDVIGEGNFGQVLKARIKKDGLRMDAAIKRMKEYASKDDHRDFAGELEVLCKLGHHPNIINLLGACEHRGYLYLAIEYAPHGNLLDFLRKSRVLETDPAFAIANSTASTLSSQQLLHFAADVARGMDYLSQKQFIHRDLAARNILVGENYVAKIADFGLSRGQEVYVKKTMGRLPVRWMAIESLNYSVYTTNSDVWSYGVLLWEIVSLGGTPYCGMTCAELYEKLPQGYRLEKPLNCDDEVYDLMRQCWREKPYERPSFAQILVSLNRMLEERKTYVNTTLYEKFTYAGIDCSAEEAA
# Chain of Serine/threonine-protein kinase tousled-like 2 (Homo sapiens) (Q86UE8 whole entry, looked up): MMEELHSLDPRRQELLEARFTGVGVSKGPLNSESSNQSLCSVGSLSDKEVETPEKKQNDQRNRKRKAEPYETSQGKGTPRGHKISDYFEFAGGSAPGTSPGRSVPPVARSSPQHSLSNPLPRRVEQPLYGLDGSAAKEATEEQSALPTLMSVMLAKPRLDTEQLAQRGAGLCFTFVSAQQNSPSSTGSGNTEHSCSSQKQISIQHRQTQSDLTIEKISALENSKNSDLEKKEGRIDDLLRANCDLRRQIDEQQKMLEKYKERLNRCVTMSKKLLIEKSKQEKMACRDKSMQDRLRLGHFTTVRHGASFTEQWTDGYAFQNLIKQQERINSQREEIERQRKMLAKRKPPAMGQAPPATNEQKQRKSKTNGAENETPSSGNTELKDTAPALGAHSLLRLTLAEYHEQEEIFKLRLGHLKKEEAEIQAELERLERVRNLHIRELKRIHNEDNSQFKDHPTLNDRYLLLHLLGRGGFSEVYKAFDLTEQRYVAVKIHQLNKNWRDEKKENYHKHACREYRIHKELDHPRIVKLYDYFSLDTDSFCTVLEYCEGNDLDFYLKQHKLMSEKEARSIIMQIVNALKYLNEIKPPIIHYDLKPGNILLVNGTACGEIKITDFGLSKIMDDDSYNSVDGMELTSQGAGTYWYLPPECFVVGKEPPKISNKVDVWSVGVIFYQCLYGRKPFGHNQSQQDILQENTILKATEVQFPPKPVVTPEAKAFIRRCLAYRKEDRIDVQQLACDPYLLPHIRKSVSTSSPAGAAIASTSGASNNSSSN
Compound,residual activity [1] [%],residual activity [2] [%],residual activity [3] [%],residual activity [4] [%],residual activity [5] [%],residual activity [6] [%],residual activity [7] [%],residual activity [8] [%],residual activity [9] [%],residual activity [10] [%],residual activity [11] [%],residual activity [12] [%],residual activity [13] [%],residual activity [14] [%],residual activity [15] [%],residual activity [16] [%],residual activity [17] [%],residual activity [18] [%],residual activity [19] [%],residual activity [20] [%]
Oc1n[nH]c2nnc(-c3c(-c4ccccc4)nn4ccccc34)cc12,87,84,56,74,95,93,77,103,83,82,82,93,83,85,66,97,93,83,70,98
O=C1NC(=O)/C(=C\c2ccc3nccnc3c2)S1,90,75,43,35,88,86,109,81,103,91,92,58,86,98,79,75,83,127,96,126
Nc1nc(Nc2ccc(S(N)(=O)=O)cc2)nn1C(=S)Nc1c(F)cccc1F,0,0,51,30,91,71,6,3,4,-1,16,12,12,78,23,-1,-2,0,-1,0
COc1ccc(C(=O)Nc2sc3c(c2C(N)=O)CCCC3)cc1OC,92,84,77,96,80,103,110,72,95,87,94,75,85,89,86,79,59,58,76,70
O=[N+]([O-])c1ccc(-c2nc(-c3ccc(F)cc3)c(-c3ccncc3)[nH]2)cc1,102,92,57,75,99,100,90,92,107,101,97,85,94,98,70,98,86,96,90,98
COc1cc2ncnc(Nc3ccc(O)c(Br)c3)c2cc1OC,77,63,50,64,73,83,106,81,86,76,87,62,91,76,34,61,53,82,44,110
O=C1NC(=O)c2c1c1c3ccccc3[nH]c1c1[nH]c3cc(Br)ccc3c21,104,90,62,73,91,88,85,92,85,86,110,91,86,98,82,94,81,37,27,74
Cc1nc(-c2ccccc2)c(-c2ccncc2)o1,113,94,81,85,103,102,102,114,106,103,100,88,98,103,42,100,122,117,95,55
NC(=O)c1ccc2[nH]c(-c3ccc(Oc4ccc(Cl)cc4)cc3)nc2c1,84,63,54,33,82,82,75,91,86,82,101,80,95,106,92,109,131,78,54,103
Nc1n[nH]c2nnc(-c3c(-c4ccccc4)nn4ccccc34)cc12,,86,107,97,91,86,83,87,89,82,87,90,86,82,50,94,72,68,24,94
Cc1ccc(S(=O)(=O)/C=C/C#N)cc1,85,96,72,81,97,90,90,98,87,89,91,107,91,95,90,115,118,105,92,117
CO[C@H]1C[C@@H]2CC[C@@H](C)[C@@](O)(O2)C(=O)C(=O)N2CCCC[C@H]2C(=O)O[C@H]([C@H](C)C[C@@H]2CC[C@@H](O)[C@H](OC)C2)CC(=O)[C@H](C)/C=C(\C)[C@@H](O)[C@@H](OC)C(=O)[C@H](C)C[C@H](C)/C=C/C=C/C=C/1C,87,86,97,112,83,81,113,64,92,83,86,80,106,96,90,79,96,89,41,102
Cn1cc(/C=C2\C(=O)Nc3ccc(S(N)(=O)=O)cc32)c2ccccc21,69,28,83,90,79,26,72,19,87,43,19,14,72,52,6,86,73,1,1,23
